Data from PubChem BioAssay AID1159580 (chemical genetic matrix, 2015).
Where “and” joins values, the source holds several entries; their conditions need not be identical. Equal entries are not always repeated. Hit rate of the full screen: of about 5,500 compounds, about 2,000 (36%) were called active. Inconclusive results (about 18%) are left out. No stated cut-off is given here; in the data, active means normalized growth mostly below about 0.91 (no sharp cut-off); inconclusive means no clear call, values can overlap the other calls; inactive means mostly above about 0.92. The list shows a part of the results.

Assay: chemical genetic growth profiling, strain panel (AID 1159580);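 further: tested at 20 µM; growth read once vehicle control cultures reached saturation at 30 °C; 1 = growth at the plate median or of vehicle wells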
Conditions: S. cerevisiae deletion strains, growth OD

Measured: normalized growth

Nc1c2ccccc2nc2ccccc12 (tested in a mixture with another compound)
active: locus YAL013W, strain DEP1, stronger effect = lower value 0.822 | locus YAL021C, strain ccr4, stronger effect = lower value 0.67 | locus YAL026C, strain drs2, stronger effect = lower value 0.541 | locus YAL030W, strain snc1, stronger effect = lower value 0.679 | locus YBL061C, strain skt5, stronger effect = lower value 0.795 | locus YBR009C, strain hhf1, stronger effect = lower value 0.495 | locus YBR023C, strain chs3, stronger effect = lower value 0.751 | locus YBR231C, strain swc5, stronger effect = lower value 0.677 | locus YBR279W, strain paf1, stronger effect = lower value 0.555 | locus YCL011C, strain gbp2, stronger effect = lower value 0.704 | locus YCL016C, strain dcc1, stronger effect = lower value 0.467 | locus YCL029C, strain bik1, stronger effect = lower value 0.485 | locus YCL061C, strain MRC1, stronger effect = lower value 0.842 | locus YCL069W, strain vba3, stronger effect = lower value 0.777 | locus YCR088W, strain abp1, stronger effect = lower value 0.682 | locus YDL005C, strain med2, stronger effect = lower value 0.801 | locus YDL035C, strain GPR1, stronger effect = lower value 0.507 | locus YDL040C, strain nat1, stronger effect = lower value 0.875 | locus YDL074C, strain BRE1, stronger effect = lower value 0.498 | locus YDL101C, strain DUN1, stronger effect = lower value 0.76 | locus YDL134C, strain PPH21, stronger effect = lower value 0.629 | locus YDL192W, strain arf1, stronger effect = lower value 0.691 | locus YDR069C, strain doa4, stronger effect = lower value 0.519 | locus YDR101C, strain arx1, stronger effect = lower value 0.593 | locus YDR137W, strain rgp1, stronger effect = lower value 0.572 | locus YDR150W, strain NUM1, stronger effect = lower value 0.883 | locus YDR159W, strain sac3, stronger effect = lower value 0.773 | locus YDR162C, strain NBP2, stronger effect = lower value 0.718 | locus YDR297W, strain sur2, stronger effect = lower value 0.749 | locus YDR318W, strain mcm21, stronger effect = lower value 0.655 | locus YDR335W, strain msn5, stronger effect = lower value 0.807 | locus YDR388W, stronger effect = lower value 0.406 | locus YDR392W, strain spt3, stronger effect = lower value 0.6 | locus YDR502C, strain sam2, stronger effect = lower value 0.606 | locus YEL003W, strain gim4, stronger effect = lower value 0.665 | locus YEL037C, strain rad23, stronger effect = lower value 0.763 | locus YEL061C, strain CIN8 (second series), stronger effect = lower value 0.887 | locus YEL061C, strain CIN8, stronger effect = lower value 0.838 | locus YER015W, strain faa2, stronger effect = lower value 0.821 | locus YER016W, strain bim1, stronger effect = lower value 0.686 | locus YER111C, strain swi4, stronger effect = lower value 0.904 | locus YER155C, strain BEM2 (second series), stronger effect = lower value 0.774 | locus YER155C, strain BEM2, stronger effect = lower value 0.89 | locus YER167W, strain BCK2, stronger effect = lower value 0.58 | locus YFR010W, strain ubp6, stronger effect = lower value 0.627 | locus YGL078C, strain dbp3, stronger effect = lower value 0.778 | locus YGL086W, strain mad1, stronger effect = lower value 0.618 | locus YGL173C, strain kem1, stronger effect = lower value 0.656 | locus YGL227W, strain vid30, stronger effect = lower value 0.836 | locus YGL240W, strain doc1, stronger effect = lower value 0.874 | locus YGL248W, strain PDE1, stronger effect = lower value 0.559 | locus YGL253W, strain hxk2, stronger effect = lower value 0.582 | locus YGR078C, strain PAC10, stronger effect = lower value 0.703 | locus YGR135W, strain pre9, stronger effect = lower value 0.704 | locus YGR229C, strain SMI1, stronger effect = lower value 0.68 | locus YGR252W, strain gcn5, stronger effect = lower value 0.461 | locus YHR013C, strain ard1, stronger effect = lower value 0.494 | locus YHR027C, strain rpn1, stronger effect = lower value 0.853 | locus YHR030C, strain SLT2, stronger effect = lower value 0.749 and 0.474 | locus YHR079C, strain IRE1 (second series), stronger effect = lower value 0.531 | locus YHR079C, strain IRE1, stronger effect = lower value 0.484 | locus YHR129C, strain ARP1, stronger effect = lower value 0.781 | locus YHR142W, strain chs7, stronger effect = lower value 0.729 | locus YHR200W, strain rpn10, stronger effect = lower value 0.735 | locus YIL066C, strain RNR3, stronger effect = lower value 0.775 | locus YIL073C, strain SPO22, stronger effect = lower value 0.535 | locus YIL125W, strain kgd1, stronger effect = lower value 0.9 | locus YIR030C, strain dcg1, stronger effect = lower value 0.575 | locus YJL092W, strain hpr5, stronger effect = lower value 0.802 | locus YJL095W, strain BCK1 (second series), stronger effect = lower value 0.766 | locus YJL095W, strain BCK1, stronger effect = lower value 0.474 and 0.436 | locus YJL115W, strain asf1, stronger effect = lower value 0.849 | locus YJL154C, strain vps35, stronger effect = lower value 0.859 | locus YJL164C, strain tpk1, stronger effect = lower value 0.562 | locus YJL166W, strain qcr8, stronger effect = lower value 0.693 | locus YJL187C, strain SWE1 (second series), stronger effect = lower value 0.565 | locus YJL187C, strain SWE1, stronger effect = lower value 0.813 | locus YJR043C, strain POL32, stronger effect = lower value 0.686 | locus YJR066W, strain TOR1, stronger effect = lower value 0.397 | locus YJR075W, strain HOC1, stronger effect = lower value 0.505
inactive: locus YBR021W, strain FUR4, stronger effect = lower value 0.985 | locus YBR171W, strain sec66, stronger effect = lower value 0.964 | locus YBR229C, strain ROT2, stronger effect = lower value 0.976 | locus YDL185W, strain tfp1, stronger effect = lower value 0.998 | locus YDR001C, strain nth1, stronger effect = lower value 0.956 | locus YDR334W, strain swr1, stronger effect = lower value 0.943 | locus YER110C, stronger effect = lower value 0.996 | locus YGL167C, strain pmr1, stronger effect = lower value 0.927 | locus YJL129C, strain trk1, stronger effect = lower value 1.02 | locus YJL134W, strain LCB3, stronger effect = lower value 0.982 | locus YJL168C, strain set2, stronger effect = lower value 0.946
